PubChem BioAssay (EPA / NIEHS)
Records with an inconclusive call do not appear. The source made the active and inactive calls. Rule for the calls, unless noted: active = hit-call score of the fitted dose curve at least 0.9, where 1 is the maximum; inconclusive = response in the unintended direction; inactive = score below 0.9.

What was measured:
[1] = ATG_VDRE_CIS: Attagene CIS-FACTORIAL HepG2 Assay for human Vitamin D Receptor Element (VDRE) (AID 2282968; active = hit-call score of the fitted dose curve at least 0.9, where 1 is the maximum; inactive = score below 0.9); details: HepG2 VDRE cis-reporter transcription, actives raise or lower the signal
In short: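 Readout is VDRE-driven reporter mRNA reflecting endogenous factor activity in human HepG2 cells, sampled 24 h post-dose. Quantification used labelled RT-PCR products separated by capillary electrophoresis; bidirectional analysis relative to DMSO.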

[2] = molecular target: Nuclear receptor subfamily 1 group I member 3 (Homo sapiens) (UniProt Q14994); assay: ATG_CAR_TRANS: Attagene TRANS-FACTORIAL HepG2 Assay for human Constitutive Androstane Receptor (CAR) (AID 2282969); details: HepG2 Attagene TRANS-FACTORIAL CAR reporter;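 note: activators raise reporter mRNA above DMSO so AC50 marks induction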
In short: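 Signal is reporter mRNA induction relative to DMSO, measured 24 h after dosing by RT-PCR with fluorescent primer extension and capillary electrophoresis. Human HepG2 liver cells carried transiently transfected chimeric NR-Gal4/GAL4-UAS reporter constructs.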

[3] = molecular target: X-box-binding protein 1 (Homo sapiens) (UniProt P17861); assay: ATG_Xbp1_CIS: Attagene CIS-FACTORIAL HepG2 Assay for human X-box Binding Protein 1 (XBP1) (AID 2282972; active = hit-call score of the fitted dose curve at least 0.9, where 1 is the maximum; inactive = score below 0.9); details: HepG2 XBP1 cis-element reporter, Attagene multiplex; actives raise or lower the signal
In short: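 Read-out: fluorescent reporter mRNA fragments resolved by capillary electrophoresis after RT-PCR. Human HepG2 liver cells carried transfected cis-promoter reporter units and were exposed to chemicals for 24 hours. Gain or loss of signal fitted relative to DMSO baseline.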

[4] = molecular target: Estrogen-related receptor gamma (Homo sapiens) (UniProt P62508); assay: ATG_ERRg_TRANS: Attagene TRANS-FACTORIAL HepG2 Assay for human Estrogen-Related Receptor gamma (ERRg) (AID 2282977); details: HepG2 Attagene TRANS reporter, ERRg transactivation;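 note: hits increase reporter signal over DMSO so potencies reflect activators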
In short: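 Exogenous NR-Gal4 chimera activity measured as reporter transcript induction after 24 h in transiently transfected HepG2 cells. RNA reverse-transcribed, PCR-amplified, 6-FAM-labelled and resolved by capillary electrophoresis; increase over DMSO baseline.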

[5] = molecular target: Glucocorticoid receptor (Homo sapiens) (UniProt P04150); assay: ATG_GR_TRANS: Attagene TRANS-FACTORIAL HepG2 Assay for human Glucocorticoid Receptor (GR) (AID 2282978); details: HepG2 Attagene TRANS GR reporter, mRNA transcription;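 note: activators score as hits since higher reporter transcript over DMSO is fitted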
In short: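 Transient MRTU transfection of HepG2 (GAL4-UAS reporters, exogenous NR-GAL4 chimeras), 24 h dosing. Readout: reporter transcript via RT-PCR + capillary electrophoresis fluorescence. Positive direction vs DMSO baseline.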

[6] = molecular target: Bile acid receptor (Homo sapiens) (UniProt Q96RI1); assay: ATG_FXR_TRANS: Attagene TRANS-FACTORIAL HepG2 Assay for Farnesoid X Receptor (FXR) (AID 2282979); details: HepG2 Attagene TRANS FXR-GAL4 reporter transcription;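 note: hits raise reporter mRNA above DMSO so AC50 marks FXR activation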
In short: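 Chimeric FXR-GAL4 activity in transiently transfected human HepG2 liver cells is scored as induction of reporter mRNA after 24 h of dosing. Detection uses RT-PCR with fluorescent labelling and capillary electrophoresis, with DMSO serving as baseline.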

[7] = molecular target: Estrogen receptor (Homo sapiens) (UniProt P03372); assay: ATG_ERa_TRANS: Attagene TRANS-FACTORIAL HepG2 Assay for human Estrogen Receptor alpha (ERa) (AID 2282970); details: HepG2 Attagene TRANS ERa GAL4 reporter, mRNA
In short: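 Transfected HepG2 cells carrying GAL4-UAS-driven reporter units were dosed for 24 hours. Total RNA was reverse-transcribed, reporter sequences PCR-amplified, FAM-labelled, HpaI-digested and resolved by capillary electrophoresis. Increases over DMSO control defined activity.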

[8] = molecular target: Steroid hormone receptor ERR1 (Homo sapiens) (UniProt P11474); assay: ATG_ERRa_TRANS: Attagene TRANS-FACTORIAL HepG2 Assay for human Estrogen-Related Receptor alpha (ERRa) (AID 2282971); details: HepG2 Attagene TRANS reporter, ERRa transactivation
In short: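 HepG2 cells were transiently transfected with multiple GAL4-UAS reporter units, then dosed with compound for 24 h. Total RNA was reverse-transcribed, reporter cDNA PCR-amplified and fluorescently labelled, and fragments resolved by capillary electrophoresis; induction was compared with DMSO.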

[9] = ATG_M_19_TRANS: Attagene TRANS-FACTORIAL HepG2 Assay for M19 Transcription Factor (Internal Marker) (AID 2282974); details: HepG2 Attagene TRANS-FACTORIAL M19 internal marker reporter
In short: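 24 h chemical exposure of transiently transfected HepG2 (MRTU library). RNA → oligo(dT) RT → PCR → 6-FAM labelling → HpaI cut → CE fluorescence. Positive-direction fit vs DMSO baseline; background internal-marker readout.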

[10] = ATG_GAL4_TRANS: Attagene TRANS-FACTORIAL HepG2 Assay for GAL4 (Internal Marker) (AID 2282976); details: HepG2 Attagene TRANS GAL4 internal marker reporter
In short: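 Fluorescence from capillary electrophoresis of labelled RT-PCR products quantifies reporter mRNA induction after 24 h dosing of HepG2 cells carrying transfected GAL4-UAS reporter transcription units. Vehicle DMSO serves as baseline.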

Sequence of Estrogen receptor (Homo sapiens) (P03372 whole entry, looked up, the tested form may be a part): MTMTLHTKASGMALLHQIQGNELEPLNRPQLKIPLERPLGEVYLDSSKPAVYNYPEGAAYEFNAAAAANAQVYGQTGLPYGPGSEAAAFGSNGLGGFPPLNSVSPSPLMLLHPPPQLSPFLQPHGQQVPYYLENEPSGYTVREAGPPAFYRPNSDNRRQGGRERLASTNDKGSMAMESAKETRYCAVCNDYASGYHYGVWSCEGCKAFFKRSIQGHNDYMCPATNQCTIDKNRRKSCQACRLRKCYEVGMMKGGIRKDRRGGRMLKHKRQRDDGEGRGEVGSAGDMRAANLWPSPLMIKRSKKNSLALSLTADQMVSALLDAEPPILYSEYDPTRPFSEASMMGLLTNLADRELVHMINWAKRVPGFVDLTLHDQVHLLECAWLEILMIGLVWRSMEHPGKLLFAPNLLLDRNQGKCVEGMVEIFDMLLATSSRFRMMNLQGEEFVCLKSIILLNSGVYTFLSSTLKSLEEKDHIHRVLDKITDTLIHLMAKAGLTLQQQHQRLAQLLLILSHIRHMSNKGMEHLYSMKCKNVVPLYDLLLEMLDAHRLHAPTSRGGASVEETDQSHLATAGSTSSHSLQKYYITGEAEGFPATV
Sequence of Estrogen-related receptor gamma (Homo sapiens) (P62508 whole entry, looked up, the tested form may be a part): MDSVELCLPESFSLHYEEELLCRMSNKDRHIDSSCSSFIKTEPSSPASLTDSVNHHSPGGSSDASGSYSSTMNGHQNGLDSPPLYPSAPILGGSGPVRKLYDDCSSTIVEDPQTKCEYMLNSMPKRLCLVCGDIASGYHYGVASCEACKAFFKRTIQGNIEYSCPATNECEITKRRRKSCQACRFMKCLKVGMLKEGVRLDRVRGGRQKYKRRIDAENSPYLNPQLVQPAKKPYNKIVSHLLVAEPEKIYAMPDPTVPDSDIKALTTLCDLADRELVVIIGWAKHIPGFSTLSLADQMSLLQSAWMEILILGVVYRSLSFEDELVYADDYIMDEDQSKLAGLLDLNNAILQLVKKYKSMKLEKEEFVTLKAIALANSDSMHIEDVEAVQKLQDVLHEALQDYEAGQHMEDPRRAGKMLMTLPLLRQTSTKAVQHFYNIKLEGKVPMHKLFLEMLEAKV
Sequence of X-box-binding protein 1 (Homo sapiens) (P17861 whole entry, looked up, the tested form may be a part): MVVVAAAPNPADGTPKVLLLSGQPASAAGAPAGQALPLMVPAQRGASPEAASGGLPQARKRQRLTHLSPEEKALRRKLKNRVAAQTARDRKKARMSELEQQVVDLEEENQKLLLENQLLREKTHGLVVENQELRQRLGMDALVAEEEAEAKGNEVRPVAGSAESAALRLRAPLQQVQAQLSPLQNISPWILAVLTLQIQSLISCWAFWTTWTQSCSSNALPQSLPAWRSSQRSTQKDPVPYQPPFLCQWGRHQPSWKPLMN
Sequence of Nuclear receptor subfamily 1 group I member 3 (Homo sapiens) (Q14994 whole entry, looked up, the tested form may be a part): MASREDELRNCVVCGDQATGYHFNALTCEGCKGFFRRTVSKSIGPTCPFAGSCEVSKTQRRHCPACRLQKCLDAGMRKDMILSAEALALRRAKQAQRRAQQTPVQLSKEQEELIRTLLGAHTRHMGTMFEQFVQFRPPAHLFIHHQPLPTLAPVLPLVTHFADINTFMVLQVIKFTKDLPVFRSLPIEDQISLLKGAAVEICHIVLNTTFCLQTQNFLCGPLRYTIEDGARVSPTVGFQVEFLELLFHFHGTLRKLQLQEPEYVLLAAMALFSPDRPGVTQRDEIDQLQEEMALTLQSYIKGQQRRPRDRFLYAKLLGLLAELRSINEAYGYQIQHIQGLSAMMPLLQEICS
Sequence of Bile acid receptor (Homo sapiens) (Q96RI1 whole entry, looked up, the tested form may be a part): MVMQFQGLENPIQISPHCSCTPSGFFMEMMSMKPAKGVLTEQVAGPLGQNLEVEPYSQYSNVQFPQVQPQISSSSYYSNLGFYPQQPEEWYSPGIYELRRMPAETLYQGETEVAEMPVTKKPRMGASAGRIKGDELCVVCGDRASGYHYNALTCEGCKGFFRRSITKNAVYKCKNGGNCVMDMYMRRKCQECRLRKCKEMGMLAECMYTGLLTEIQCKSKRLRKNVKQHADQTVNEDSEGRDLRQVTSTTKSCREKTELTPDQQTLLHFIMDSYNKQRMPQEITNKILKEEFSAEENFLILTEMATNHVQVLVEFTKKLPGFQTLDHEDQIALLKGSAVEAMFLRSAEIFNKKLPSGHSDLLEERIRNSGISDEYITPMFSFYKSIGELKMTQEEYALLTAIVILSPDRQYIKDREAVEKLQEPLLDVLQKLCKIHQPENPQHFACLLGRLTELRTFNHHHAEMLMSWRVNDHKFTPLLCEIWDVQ
Sequence of Steroid hormone receptor ERR1 (Homo sapiens) (P11474 whole entry, looked up, the tested form may be a part): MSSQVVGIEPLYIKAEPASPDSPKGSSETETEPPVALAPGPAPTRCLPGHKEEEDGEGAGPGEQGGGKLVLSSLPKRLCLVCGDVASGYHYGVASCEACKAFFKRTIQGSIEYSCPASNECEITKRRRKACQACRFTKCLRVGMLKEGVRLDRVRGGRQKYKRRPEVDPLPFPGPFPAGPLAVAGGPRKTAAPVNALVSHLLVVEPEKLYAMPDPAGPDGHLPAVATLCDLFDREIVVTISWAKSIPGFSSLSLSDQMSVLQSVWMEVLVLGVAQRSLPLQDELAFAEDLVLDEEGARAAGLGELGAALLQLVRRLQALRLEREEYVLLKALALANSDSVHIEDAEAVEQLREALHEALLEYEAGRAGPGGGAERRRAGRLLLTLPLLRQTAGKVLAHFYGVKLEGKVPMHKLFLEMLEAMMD
Sequence of Glucocorticoid receptor (Homo sapiens) (P04150 whole entry, looked up, the tested form may be a part): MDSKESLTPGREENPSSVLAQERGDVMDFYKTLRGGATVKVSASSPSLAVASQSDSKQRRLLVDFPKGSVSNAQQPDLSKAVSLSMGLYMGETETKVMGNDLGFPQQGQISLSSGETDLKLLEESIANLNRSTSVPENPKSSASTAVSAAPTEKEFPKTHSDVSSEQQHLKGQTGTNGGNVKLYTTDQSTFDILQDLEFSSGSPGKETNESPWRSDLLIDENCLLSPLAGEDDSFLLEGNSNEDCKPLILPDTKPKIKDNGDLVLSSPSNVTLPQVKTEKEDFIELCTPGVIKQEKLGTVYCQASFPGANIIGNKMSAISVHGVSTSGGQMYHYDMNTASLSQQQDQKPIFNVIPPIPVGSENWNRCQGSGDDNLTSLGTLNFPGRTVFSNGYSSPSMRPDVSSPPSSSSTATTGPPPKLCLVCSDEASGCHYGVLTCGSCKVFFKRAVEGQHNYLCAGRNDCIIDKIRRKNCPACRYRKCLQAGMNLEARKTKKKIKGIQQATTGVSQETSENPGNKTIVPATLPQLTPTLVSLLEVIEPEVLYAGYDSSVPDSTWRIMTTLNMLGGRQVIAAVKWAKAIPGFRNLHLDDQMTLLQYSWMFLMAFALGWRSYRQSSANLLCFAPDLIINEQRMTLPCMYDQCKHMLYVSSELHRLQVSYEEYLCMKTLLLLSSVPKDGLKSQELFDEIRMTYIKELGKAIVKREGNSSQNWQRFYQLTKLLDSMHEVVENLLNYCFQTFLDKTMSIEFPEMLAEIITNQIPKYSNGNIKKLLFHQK

With O=C(c1cc(O)c(O)c(O)c1)c1ccc(O)c(O)c1O the outcome [1] was “inactive”, the outcome [2] was “inactive” and the outcome [3] was “inactive”. For the same molecule, the outcome [4] was “inactive”, the outcome [5] was “inactive” and the outcome [6] was “inactive”.
For Brc1cc(Br)c(Oc2c(Br)cc(Br)c(Br)c2Br)cc1Br, the outcome [1] was “inactive”, the outcome [7] was “inactive” and the outcome [8] was “inactive”. For the same molecule, the outcome [3] was “inactive”, the outcome [9] was “inactive” and the outcome [10] was “inactive”. The outcome [4] was “inactive” and the outcome [5] was “inactive”.
With COC(O)c1ccccc1 (stereo not given) the outcome [1] was “inactive”, the AC50 [7] was 56.7 µM (active) and the outcome [8] was “inactive”. For the same molecule, the outcome [3] was “inactive”, the outcome [10] was “inactive” and the outcome [4] was “inactive”. The outcome [5] was “inactive”.
For CCCCN(C)C, the outcome [1] was “inactive”, the outcome [2] was “inactive” and the outcome [3] was “inactive”. The outcome [5] was “inactive” and the outcome [6] was “inactive”.
With O=P(O)(O)CCC(F)(F)C(F)(F)C(F)(F)C(F)(F)C(F)(F)C(F)(F)F the outcome [1] was “inactive”, the outcome [7] was “inactive” and the outcome [8] was “inactive”. For the same molecule, the outcome [3] was “inactive”, the outcome [9] was “inactive” and the outcome [10] was “inactive”. For the same molecule, the outcome [5] was “inactive” and the outcome [6] was “inactive”.
For CC(C)(C)c1ccc(O)c(O)c1, the AC50 [1] was 4.28 µM (active) [middle of 5 runs], the outcome [2] was “inactive” and the outcome [3] was “inactive”. For the same molecule, the outcome [9] was “inactive”, the outcome [10] was “inactive” and the outcome [5] was “inactive”. The outcome [6] was “inactive”.
In the case of Cc1ccc(C)c(S(=O)(=O)O)c1, the outcome [1] is reported as “inactive”, the outcome [2] is reported as “inactive” and the outcome [3] is reported as “inactive”. For the same molecule, the outcome [10] was “inactive”.
For CCCCCCOC(=O)c1ccc(O)cc1, the AC50 [1] was 49.9 µM (active), the AC50 [7] was 3.24 µM (active) and the outcome [8] was “inactive”. For the same molecule, the AC50 [3] was 54.6 µM (active), the outcome [9] was “inactive” and the outcome [6] was “inactive”.
For O=C(O)C(=O)O, the outcome [1] was “inactive”, the outcome [2] was “inactive” and the outcome [3] was “inactive”. For the same molecule, the outcome [9] was “inactive”, the outcome [10] was “inactive” and the outcome [5] was “inactive”.
In the case of C=CC(=O)OCCN(CC)CC, the AC50 [1] is reported as 62.9 µM (active), the outcome [2] is reported as “inactive” and the AC50 [3] is reported as 29 µM (active). For the same molecule, the outcome [9] was “inactive” and the outcome [10] was “inactive”.
In the case of CC(=O)Nc1ccc(S(N)(=O)=O)cc1, the outcome [1] is reported as “inactive”, the outcome [7] is reported as “inactive” and the outcome [8] is reported as “inactive”. The outcome [3] was “inactive”, the outcome [9] was “inactive” and the outcome [10] was “inactive”. The outcome [5] was “inactive”.
For CCc1cccc(CC)c1NC(=O)C(=O)O, the outcome [1] was “inactive”, the outcome [2] was “inactive” and the outcome [3] was “inactive”. For the same molecule, the outcome [9] was “inactive”, the outcome [10] was “inactive” and the outcome [4] was “inactive”. The outcome [5] was “inactive” and the outcome [6] was “inactive”.
With Oc1c(Cl)ccc(Cl)c1Cl the outcome [1] was “inactive”, the outcome [7] was “inactive” and the outcome [3] was “inactive”.
For O=C(O)CN(CCCN(CC(=O)O)CC(=O)O)CC(=O)O, the outcome [1] was “inactive”, the outcome [2] was “inactive” and the outcome [3] was “inactive”. For the same molecule, the outcome [10] was “inactive”.
With FC(F)(F)C1(F)C(F)(F)C(F)(F)C(F)(F)C(F)(C(F)(F)F)C1(F)F (stereo not given) the outcome [1] was “inactive”, the outcome [7] was “inactive” and the outcome [8] was “inactive”. For the same molecule, the outcome [3] was “inactive”, the outcome [10] was “inactive” and the outcome [5] was “inactive”.
In the case of Cc1cc(C(=C2C=CC(=Nc3ccc(S(=O)(=O)O)cc3)C=C2)c2ccc(Nc3ccc(S(=O)(=O)O)cc3)cc2)cc(S(=O)(=O)O)c1N, the outcome [1] is reported as “inactive”, the outcome [2] is reported as “inactive” and the outcome [8] is reported as “inactive”. For the same molecule, the outcome [3] was “inactive” and the outcome [5] was “inactive”.
In the case of c1ccc(CNc2ncnc3c2ncn3C2CCCCO2)cc1 (stereo not given), the AC50 [1] is reported as 22.9 µM (active), the outcome [2] is reported as “inactive” and the outcome [3] is reported as “inactive”. For the same molecule, the outcome [5] was “inactive” and the outcome [6] was “inactive”.
